# Reference: a collection of fitness landscapes (doi:10.1126/science.1257360)
# Over roughly 140,000 sequences, “enrichment ratio after two sorts for PhoP signalling” has its median near 0; the highest 2% begin near 11. The sample holds the highest values, similar sequences and a random draw of the others, so the mix is not that of the screen.
# B1: PhoQ; a variant is named by its letters at X, in order, P23837 (parent)
# chain: MKKLLRLFFPLSLRVRFLLATAAVVLVLSLAYGMVALIGYSVSFDKTTFRLLRGESNLFYTLAKWENNKLHVELPENIDKQSPTMTLIYDENGQLLWAQRDVPWLMKMIQPDWLKSNGFHEIEADVNDTSLLLSGDHSIQQQLQEVREDDDDAEMTHSVAVNVYPATSRMPKLTIVVVDTIPVELKSSYMVWSWFIYVLSANLLLVIPLLWVAAWWSLRPIEALAKEVRELEEHNRELLNPATTRELTSLVRNLNRLLKSERERYDKYRTTLTDLTHSLKTPLXXLQXXLRSLRSEKMSVSDAEPVMLEQISRISQQIGYYLHRASMRGGTLLSRELHPVAPLLDNLTSALNKVYQRKGVNISLDISPEISFVGEQNDFVEVMGNVLDNACKYCLEFVEISARQTDEHLYIVVEDDGPGIPLSKREVIFDRGQRVDTLRPGQGVGLAVAREITEQYEGKIVAGESMLGGARMEVIFGRQHSAPKDE
# Variants of: B1
# Experiment: enrichment ratio after two sorts for PhoP signalling (ratio (wild type AVST 3.29)); higher = more functional
# Conditions: with PhoP (E. coli)
row,Variant,enrichment ratio
1,TMFD,≤ 0.25
2,AHCM,9.33
3,THSS,8.94
4,AKKL,≤ 0.25
5,YGCL,2.74
6,YHQH,≤ 0.25
7,LTGF,≤ 0.25
8,NVHI,≤ 0.25
9,KSHN,≤ 0.25
10,YTMF,5.8
11,TTHN,15.7
12,YTHI,≤ 0.25
13,WIMF,≤ 0.25
14,YTGF,≤ 0.25
15,YTHN,≤ 0.25
16,TTGF,17.1
17,TTHI,11.5
18,CTMF,25.7
19,WRNH,≤ 0.25
20,PTGD,≤ 0.25
21,HQVK,≤ 0.25
22,VNRG,≤ 0.25
23,GRVA,≤ 0.25

row,Variant,enrichment ratio
1,FSSR,≤ 0.25
2,SFVK,≤ 0.25
3,IYPH,≤ 0.25
4,WNMY,≤ 0.25
5,PTMF,≤ 0.25
6,MEMF,0.449
7,WIMS,≤ 0.25
8,YTMS,≤ 0.25
9,TTMS,26.8
10,TKMF,11.5
11,GTYD,≤ 0.25
12,SAKT,≤ 0.25
13,FGAP,≤ 0.25
14,FCVG,≤ 0.25
15,RGTF,≤ 0.25
16,WISV,≤ 0.25
17,AISV,15.9
18,VHSV,≤ 0.25
19,ADSV,4.14
20,TISV,12.8
21,RISV,≤ 0.25
22,IHWP,≤ 0.25
23,WMPW,≤ 0.25

row,Variant,enrichment ratio
1,DDPW,≤ 0.25
2,WIPR,≤ 0.25
3,GRSL,≤ 0.25
4,KCMH,≤ 0.25
5,TCMI,15
6,TCMD,≤ 0.25
7,TCMS,10.9
8,TCMV,14.6
9,HCMH,≤ 0.25
10,TCIV,≤ 0.25
11,TCMA,15.5
12,TCWV,2.38
13,KCMA,≤ 0.25
14,TCMH,15.1
15,FCMA,5.8
16,FRCS,≤ 0.25
17,HLCG,≤ 0.25
18,TQVV,4.23
19,LDFE,≤ 0.25
20,SIYM,0.397
21,FWIR,≤ 0.25
22,LPTL,≤ 0.25
23,AFEF,≤ 0.25

row,Variant,enrichment ratio
1,SVVF,≤ 0.25
2,FPHE,≤ 0.25
3,TCTG,20
4,KCTG,≤ 0.25
5,TCMF,26.2
6,KSNV,≤ 0.25
7,TCIG,≤ 0.25
8,TYMF,≤ 0.25
9,KCNV,≤ 0.25
10,TCMG,11.4
11,TCVG,≤ 0.25
12,FCMF,0.805
13,TCNV,16.2
14,VCTG,0.404
15,IPQW,≤ 0.25
16,TEEP,≤ 0.25
17,KVAI,≤ 0.25
18,VSKE,≤ 0.25
19,LVPE,≤ 0.25
20,KFTM,≤ 0.25
21,VECA,3.45
22,FAFY,≤ 0.25
23,SNSG,10.7

row,Variant,enrichment ratio
1,GRCQ,≤ 0.25
2,DDFY,≤ 0.25
3,TGSW,≤ 0.25
4,RFSN,0.949
5,TCWG,≤ 0.25
6,TCGG,21.5
7,TCFK,≤ 0.25
8,TCVC,≤ 0.25
9,TCHP,≤ 0.25
10,TCHQ,23.4
11,WFIY,≤ 0.25
12,HKKD,≤ 0.25
13,VKAH,≤ 0.25
14,AFQW,≤ 0.25
15,SKSM,14
16,SKSK,≤ 0.25
17,SKGM,≤ 0.25
18,SKIM,20.9
19,SKIC,30.5
20,SKSF,≤ 0.25
21,SKFC,≤ 0.25
22,SKAM,28
23,HKSM,≤ 0.25

row,Variant,enrichment ratio
1,SKRC,≤ 0.25
2,SKPM,≤ 0.25
3,SKRM,≤ 0.25
4,AFGE,≤ 0.25
5,KDQH,≤ 0.25
6,EESA,≤ 0.25
7,NRWG,≤ 0.25
8,FGTG,≤ 0.25
9,MKMF,≤ 0.25
10,TNYM,1.85
11,NVGW,≤ 0.25
12,ANGW,11.4
13,AGGW,0.253
14,AVGD,≤ 0.25
15,AIGW,11.4
16,AVGW,12.2
17,ANHW,≤ 0.25
18,VHGW,≤ 0.25
19,AHGW,≤ 0.25
20,RGVW,≤ 0.25
21,GKNA,≤ 0.25
22,CIQI,≤ 0.25
23,VWKV,≤ 0.25

row,Variant,enrichment ratio
1,QAIG,≤ 0.25
2,WRVK,≤ 0.25
3,MGMY,≤ 0.25
4,MGME,13
5,MGTG,≤ 0.25
6,MGMW,≤ 0.25
7,MGWG,0.67
8,MGMG,42.5
9,LMNI,≤ 0.25
10,QSSL,9.11
11,KSSL,≤ 0.25
12,SDSL,0.277
13,ASSL,11.7
14,SSSL,12.5
15,TSSL,13.7
16,NSSL,≤ 0.25
17,VRSL,≤ 0.25
18,FSSL,≤ 0.25
